Screening results deposited in PubChem BioAssay by National Center for Advancing Translational Sciences (NCATS).
TsaE inh: YjeE (TsaE) inhibition, E. coli; AID 605; P0AF67; purified YjeE enzyme, qHTS inhibition assay; Potency, µM; 71,000 tested, 0.05% active
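Purified YjeE (10 uM) with BODIPY Texas Red-labeled ADP probe (2 uM); compounds pin-transferred, 15 min at room temperature. Binding inhibition read as decreased fluorescence polarization; ADP titration as control.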
BRCT inh red: BRCT-phosphoprotein interaction inhibition (red fluorophore); Potency, µM (highest dose often 76.9 µM), most hits filed as inhibitors; 75,000 tested, 0.03% active; BRCT-phosphopeptide binding, red fluorescence polarization; P38398
Target sequence (P38398 whole entry, looked up): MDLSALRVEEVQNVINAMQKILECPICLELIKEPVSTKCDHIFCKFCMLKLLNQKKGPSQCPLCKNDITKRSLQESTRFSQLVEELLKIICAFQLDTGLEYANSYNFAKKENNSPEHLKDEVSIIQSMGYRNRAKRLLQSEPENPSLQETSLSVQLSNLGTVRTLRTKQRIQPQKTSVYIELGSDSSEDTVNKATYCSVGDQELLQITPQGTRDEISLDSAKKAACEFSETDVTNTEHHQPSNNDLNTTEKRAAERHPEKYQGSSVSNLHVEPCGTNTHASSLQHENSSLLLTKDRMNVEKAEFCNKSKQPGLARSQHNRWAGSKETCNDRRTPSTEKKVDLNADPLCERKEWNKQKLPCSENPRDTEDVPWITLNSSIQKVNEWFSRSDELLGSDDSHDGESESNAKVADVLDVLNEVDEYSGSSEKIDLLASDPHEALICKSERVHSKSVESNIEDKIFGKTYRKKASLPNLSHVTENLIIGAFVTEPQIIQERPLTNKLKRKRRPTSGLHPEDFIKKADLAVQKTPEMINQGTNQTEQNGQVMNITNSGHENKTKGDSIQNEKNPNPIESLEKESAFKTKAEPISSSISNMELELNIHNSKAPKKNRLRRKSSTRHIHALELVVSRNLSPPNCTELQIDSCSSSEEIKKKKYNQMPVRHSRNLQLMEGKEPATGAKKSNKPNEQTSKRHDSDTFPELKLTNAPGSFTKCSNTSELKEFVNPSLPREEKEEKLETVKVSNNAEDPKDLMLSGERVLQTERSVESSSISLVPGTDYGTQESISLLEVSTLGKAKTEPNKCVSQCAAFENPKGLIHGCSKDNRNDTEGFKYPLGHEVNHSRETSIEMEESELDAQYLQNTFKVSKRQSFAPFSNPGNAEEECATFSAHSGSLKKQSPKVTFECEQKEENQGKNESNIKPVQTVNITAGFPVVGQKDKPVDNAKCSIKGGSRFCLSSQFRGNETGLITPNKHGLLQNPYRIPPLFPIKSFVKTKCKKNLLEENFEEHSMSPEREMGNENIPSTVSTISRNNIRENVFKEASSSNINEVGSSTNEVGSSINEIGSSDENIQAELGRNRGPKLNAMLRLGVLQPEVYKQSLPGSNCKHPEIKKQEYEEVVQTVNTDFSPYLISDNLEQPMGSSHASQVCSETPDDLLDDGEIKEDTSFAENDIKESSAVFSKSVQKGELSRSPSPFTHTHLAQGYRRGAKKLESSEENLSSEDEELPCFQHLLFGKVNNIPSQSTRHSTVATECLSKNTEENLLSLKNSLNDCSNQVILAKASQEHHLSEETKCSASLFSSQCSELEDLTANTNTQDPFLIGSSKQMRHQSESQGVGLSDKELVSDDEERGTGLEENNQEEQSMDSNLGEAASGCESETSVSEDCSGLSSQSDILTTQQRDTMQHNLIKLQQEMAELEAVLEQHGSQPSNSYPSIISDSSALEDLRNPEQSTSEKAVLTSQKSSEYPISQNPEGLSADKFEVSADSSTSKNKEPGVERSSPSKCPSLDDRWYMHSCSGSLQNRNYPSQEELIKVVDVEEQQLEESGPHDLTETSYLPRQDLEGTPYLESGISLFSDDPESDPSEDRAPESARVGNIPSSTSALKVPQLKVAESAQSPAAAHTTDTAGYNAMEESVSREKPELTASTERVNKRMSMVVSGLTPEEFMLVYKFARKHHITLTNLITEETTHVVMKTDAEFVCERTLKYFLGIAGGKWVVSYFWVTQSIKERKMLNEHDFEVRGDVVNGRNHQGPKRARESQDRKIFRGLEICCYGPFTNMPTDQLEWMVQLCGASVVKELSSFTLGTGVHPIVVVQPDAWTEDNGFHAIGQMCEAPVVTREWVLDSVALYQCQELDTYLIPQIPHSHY
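Rhodamine-labelled pBACH1 10-mer (100 nM) bound to BRCT domain (100 nM) at pH 7.3; compounds incubated 12 min room temperature, polarization read. Free peptide defines full inhibition; unlabelled decapeptide titrated as control.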
ALOX15 inhib: inhibitors of human 15-lipoxygenase (ALOX15) | purified 15hLO-1, xylenol orange hydroperoxide absorbance | Potency, µM (doses to about 57.1 µM), actives largely listed as inhibitors | 74,000 tested, 1.4% active | AID 887; note: nearly all actives have a fitted effect of over 55% in size
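Hydroperoxide formed from arachidonic acid (50 uM) by purified human 15hLO-1 (40 nM) oxidizes ferrous iron, and the ferric-xylenol orange complex is read at 573 versus 405 nm. Compounds were preincubated 15 min; reaction ran 6 min at room temperature.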
BRCT PPI green: BRCA1 BRCT-phosphoprotein interaction inhibition; Potency, µM (titrated, usually from 76.9 µM), hits mostly inhibitors; 75,000 tested, 0.05% active; BRCA1 BRCT-phosphopeptide binding, green fluorescence polarization
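Compounds were incubated for 12 min at room temperature with a complex of 100 nM fluorescein-tagged pBACH1 decapeptide and 250 nM His-tagged BRCT protein. Buffer was phosphate pH 7.3 with EDTA, DTT and Tween 20. Disruption of binding lowers the polarization signal.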
Pol III holo inh: blocks replication by bacterial DNA polymerase III holoenzyme | Potency, µM (titrated, usually from 57.1 µM) | 71,000 tested, 0.25% active | reconstituted DNA polymerase III holoenzyme replication, biochemical
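Reconstituted *E. coli* holoenzyme (0.35 nM Pol III, 1 nM beta, 154 nM SSB, 2 nM primase) was preincubated with compound for 15 min at RT. Synthesis on 1.4 nM ssM13Gori ran 35 min, then was stopped with PicoGreen/EDTA and read as dsDNA fluorescence.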
ERK AVP inh: inhibitors of vasopressin-stimulated ERK signaling pathway. HEK293-V1b, vasopressin-stimulated pERK AlphaScreen. Potency, µM (series often up to 57.5 µM), most hits filed as inhibitors. 72,000 tested, 0.99% active. AID 995; note: nearly all actives have a fitted effect of over 55% in size
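V1b-HEK293 cells; cpd 30 min 37C; 25 nM vasopressin 5 min; lyse 10 min; AlphaScreen beads 5 hr RT. Normalized to DMSO basal and 25 nM vasopressin; AC50 by Hill fit.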
Large screens that a line does not name were inactive; ! = a repeat was not active. This is a sample that favours compounds with a hit; in the whole collection about 2.4% have one here. Calls come from the whole dose curve; as a rule, active = well fitted curve in the direction sought with a large enough effect; inconclusive = small, poorly fitted or top-dose-only effect, or another doubt; inactive = no such curve, though single readings can be large; an effect the other way counts as inactive or inconclusive.

Cc1csc(NC(=O)CSc2nnc(Cc3cccn3C)n2CCc2ccccc2)n1	ALOX15 inhib 13µM (no result: ERK AVP inh)
Cc1nc(C)c(C(=O)C2=C(O)C(=O)N(CCCN(C)C)C2c2ccco2)s1 (centres undefined)	none
COc1cc(C2c3cc4c(cc3C(OC3OC5COC(C)O[C@@H]5C(O)C3O)C3COC(=O)C23)OCO4)cc(OC)c1O (some centres undefined)	none (no result: TsaE inh, Pol III holo inh)
C=CCn1c(CCC(=O)O)ccc1-c1ccc(OC)cc1	ALOX15 inhib 13µM
CC1=C(C(=O)OCC2CCCO2)C(c2ccc(C)o2)C2=C(CC(c3ccc(F)cc3)CC2=O)N1 (centres undefined)	none
COc1ccc2ccccc2c1C(O)c1nccn1C (centres undefined)	BRCT inh red inconclusive, ALOX15 inhib inconclusive, BRCT PPI green 13µM, ERK AVP inh inconclusive
CN1CCc2c(sc3c2C(=O)NC(c2cccs2)N3)C1 (centres undefined)	ALOX15 inhib 3.2µM
CCOC(=O)C1=C(C)NC(=O)NC1c1ccc(OC(C)C(=O)O)c(OC)c1 (centres undefined)	ALOX15 inhib 25µM
CCN1c2ccccc2NC2C1C(C(C)=O)C(=O)N2c1ccc(Cl)cc1 (centres undefined)	ERK AVP inh inconclusive
CCc1c2c(nc3cccc(SC)c13)COC2	ERK AVP inh inconclusive (no result: ALOX15 inhib)
COc1ccc(OC(=O)CCCN2C(=O)c3ccccc3C2=O)cc1	none
COc1cc2c(cc1OC)-c1nnc(-c3cccs3)n1C(C)(C)C2	ERK AVP inh inconclusive
CCCCN(C)C(=O)c1oc2ccc(S(=O)(=O)N3CCCCCC3)cc2c1C	none
CCCn1c(C)nc2c(NCCN(C)C)nc(C)nc21	ALOX15 inhib 25µM
CSc1nnc2c(n1)OC=Nc1ccccc1-2	none
O=C(C1CCN(S(=O)(=O)c2cccc3cccnc23)CC1)N1CC=C(c2ccccc2)CC1	ALOX15 inhib inconclusive, ERK AVP inh 25µM
CCc1nn2cc(-c3ccccc3)nc2s1	ALOX15 inhib 10µM
Cc1cccc(NC(=O)CN2C(=O)COc3ccc(Cl)cc32)c1	ALOX15 inhib 5µM
Cc1ccc(S(=O)(=O)N(C)CC(=O)N2CCCc3ccccc32)cc1	none
CCN(CC)CCCn1c(-c2ccccc2)nc2c(N(CCOC)CCOC)nc(C)nc21	none
COc1ccc(COC(=O)N/N=C2/C[C@@H](O)[C@@H](O)[C@@H]3[C@@H]4C(=O)N(C[C@@H]5CCCO5)C(=O)[C@H]4CC[C@@H]23)cc1	none (no result: TsaE inh, Pol III holo inh)
Cc1nc(Nc2ccc3c(c2)OCCO3)c2oc3ccccc3c2n1	ERK AVP inh 16µM
O=C(CCCn1c(=O)[nH]c2ccccc2c1=O)N1CCN(c2ccccn2)CC1	none
CN1/C(=C\P(=O)(N(C)C)N(C)C)C(C)(C)c2ccccc21	TsaE inh inconclusive
CC(=O)C1=C(C)NC(SCC(=O)c2ccc(Cl)c(Cl)c2)=C(C#N)C1c1ccco1 (centres undefined)	ALOX15 inhib 13µM
CCOC(=O)N1CCC(NC(=O)c2cc3c(C)nc4ccccc4c3o2)CC1	ERK AVP inh 25µM
CC(=O)C1=C(C)NC(SCC(=O)c2cc(Cl)ccc2Cl)=C(C#N)C1c1ccco1 (centres undefined)	ALOX15 inhib 4µM
O=C(/C=C/c1ccc(O)cc1)c1cccs1	ALOX15 inhib inconclusive, ERK AVP inh 16µM (no result: TsaE inh, Pol III holo inh)
O=C(Cc1ccccc1)N1CCC(c2nc3ccccc3[nH]2)CC1	none
N/C(CC/C(N)=N/O)=N\O	none
CCOC(=O)c1cccc(NC(=O)CSc2nnc(CNc3ccc(C)cc3)n2CC)c1	ALOX15 inhib 13µM
COc1ccc(-c2nc3cnc(N4CCNCC4)nc3n(CCc3ccccc3)c2=O)cc1	none
CCOc1ccc2nc(NC(=O)C(CCSC)NS(=O)(=O)c3cccs3)sc2c1 (centres undefined)	ALOX15 inhib 16µM, ERK AVP inh inconclusive
C=CCn1c(SCC(=O)N2CCOCC2)nc2scc(-c3ccco3)c2c1=O	ALOX15 inhib inconclusive, ERK AVP inh 32µM
CCCN(CCC)c1nc(NC2CCN(C(=O)OCC)CC2)nc(OC)n1	ALOX15 inhib 32µM
CCOC(=O)c1cccc(NC(=O)CSc2nnc(COc3ccccc3)n2CC)c1	ERK AVP inh inconclusive
O=C(CCCOc1ccccc1)N1CCN(c2ccccn2)CC1	ERK AVP inh 25µM
O=C1c2ccc(Oc3ccc4c(c3)C(=O)N(CCCCO)C4=O)cc2C(=O)N1CCCCO	Pol III holo inh inconclusive, ERK AVP inh 20µM
CC1=C(C(=O)Nc2ccccc2)C(c2ccco2)C(C#N)=C(SCC(=O)OC(C)C)N1 (centres undefined)	none
CCCCNC(=O)CSc1nc2ccc(N3CCOCC3)cc2c(=O)n1CCc1ccccc1	ALOX15 inhib 25µM
NC(Cc1ccc(O)c(O)c1)C(=O)O (centres undefined)	ALOX15 inhib 4µM (no result: TsaE inh, Pol III holo inh)
CCn1c(Cc2ccc(OC)cc2)nnc1SCC(=O)Nc1nc2ccccc2s1	none
Cc1cc(=O)n2nc(N3CCC(C(=O)NCCC4=CCCCC4)CC3)sc2n1	none
Cc1ccc(S(=O)(=O)Oc2ccc(N=Nc3ccc(-c4ccc(N=Nc5c(O)ccc6cc(S(=O)(=O)O)cc(S(=O)(=O)O)c56)c(C)c4)cc3C)cc2)cc1	ALOX15 inhib inconclusive, Pol III holo inh 32µM, ERK AVP inh 25µM
COc1ccc2c(c1)c(=O)oc1cc(OCC(=O)NC3CC3)ccc12	Pol III holo inh 16µM
O=C(O)c1ccccc1N[C@H](c1ccccc1)c1ccc2cccnc2c1O	none
CCN1c2ccccc2NC2N=C(OC)C(c3ccccc3)C21 (centres undefined)	ALOX15 inhib 25µM, ERK AVP inh inconclusive
CCCN1C(=O)c2cc(C(=O)NCc3cccs3)ccc2C1O (centres undefined)	none
CC(C)c1cc(Nc2cccc(O)c2)cc(C(C)C)c1O	ALOX15 inhib 10µM, ERK AVP inh 32µM
CCCCNc1nc(C)nc2c1nc(-c1ccccc1)n2CCN(C)C	none
COc1cc2[nH]c3c(N4CCN(c5ccccn5)CC4)ncnc3c2cc1OC	ERK AVP inh 25µM
N#CC(c1nc2ccccc2nc1N1CCCC1)S(=O)(=O)c1cccs1 (centres undefined)	ALOX15 inhib 10µM, ERK AVP inh inconclusive
COC(=O)/C(=C1\OC(=O)C(c2ccccc2)C1=O)c1ccccc1 (centres undefined)	none (no result: TsaE inh, Pol III holo inh)
CCOC(=O)C1=C(N)n2c(s/c(=C\c3cccs3)c2=O)=C(C(=O)OCC)C1c1cccs1 (centres undefined)	none
CCCn1c(-c2ccc(F)cc2)nc2c(NCC(C)(C)CN(C)C)nc(C)nc21	ALOX15 inhib 13µM
CCN1CCC2(CC1)C(C#N)=C(N)Oc1c2sc2nc(C)cc(C)c12	ALOX15 inhib 25µM, ERK AVP inh inconclusive
Cc1ccc(NC(=O)CSCC(N)=O)cc1C	ALOX15 inhib 6.3µM
O=C(/C=C/Nc1ccc(F)c(Cl)c1)c1ccco1	ALOX15 inhib 25µM, ERK AVP inh inconclusive
